CYP2C19 inhib = blocks human cytochrome P450 2C19; P33261; CYP2C19 Supersomes, luciferin-H EGE luminescence, 30 min; inhibition, % at 5 µM; 96,000 compounds, 21% hits; AID 778;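 active = CYP2C19 inhibition above a set limit at 5 µM in the primary screen, cut at about 50% in these data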
CYP2C9 activ = increases human cytochrome P450 2C9 activity; P11712; recombinant CYP2C9, luciferin-H conversion, luminescence; stronger effect = higher value; factor 1 = untreated enzyme, 0 = blocked; activation factor at 5 µM; 96,000 compounds, 1.4% hits;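 active = activation factor of 2 or more for CYP2C9 at a 5 µM dose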
CYP2C19 act = cytochrome P450 2C19 (human) activation | P33261 | recombinant CYP2C19, luciferin-H EGE luminescence; stronger effect = higher value; 0 = fully inhibited enzyme, 1 = untreated enzyme | activation factor at 5 µM | 96,000 tested, under 10 active;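 active = activation factor of at least 2 at 5 µM in the primary screen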
CYP2C9 inh = human CYP2C9 inhibition | P11712 | CYP2C9 Supersomes, luciferin-H conversion, luminescence | inhibition, % at 5 µM | 96,000 compounds, 20% hits;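 active = blocking of liver enzyme CYP2C9 beyond about 50% at 5 µM, limit read from the data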
Cav32 inh = inhibitors of human Cav3.2 T-type calcium channel; Cav3.2-expressing cells, Fluo-4 calcium fluorescence FDSS; stronger effect = lower value; B-score at 10 µM; O95180; 100,000 compounds, 4% hits;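 active = single-dose well whose peak fluorescence ratio is a statistical outlier from its plate by either plate-standardised score or position-corrected B-score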
Numbers stand for hits; – = inactive; · = not tested or not shown. In the library only some 27% were active in any assay of this set; here they are far more common.

SMILES	CYP2C19 inhib	CYP2C9 activ	CYP2C19 act	CYP2C9 inh	Cav32 inh
Cc1cc(C(c2ccc(C)o2)c2ccc(C)o2)c(O)c([N+](=O)[O-])c1	64.7	–	–	95.4	–
CC(=C/c1ccccc1)/C=N/n1cnnc1	94	–	–	–	–
O=C(NCC(=O)N(CC1CCCO1)C(C(=O)NC1CCCC1)c1cccnc1)c1ccco1 (configuration not stated)	–	–	–	–	–
C/C(O)=C(\C#N)c1nnc2n1CCCCC2	–	–	–	–	–
CC1CCCN(C2=NC(=O)/C(=C/c3cn(-c4ccccc4)nc3-c3cccc(S(=O)(=O)N(C)C)c3)S2)C1 (configuration not stated)	–	–	–	65	–
COc1ccc(NC(=O)CCCC(=O)OCC(F)(F)C(F)F)cc1	–	–	–	–	–
CS(=O)(=O)N(CC(=O)Nc1ccccc1C(=O)N1CCOCC1)c1ccccc1	·	·	·	·	–
CCNS(=O)(=O)c1ccc(C(=O)Nc2ccccc2)cc1	–	–	–	97	–
COc1ccccc1NC(=O)COC(=O)CNC(=O)c1ccc(OC)c(OC)c1	–	–	–	–	–
Cc1ccc(NS(=O)(=O)c2ccc3c(c2)oc(=O)n3C)cc1F	56	–	–	76	–
CCSc1nnc(NC(=O)C2CCCCC2)s1	–	–	–	–	–
CCOC(=O)c1ccc(COC(=O)c2ccc3c(c2)-c2ccccc2C3=O)cc1	–	–	–	–	–
CCNS(=O)(=O)c1ccc(NC(=O)c2cccnc2)cc1	–	–	–	78	–
COC(=O)c1ccccc1S(=O)(=O)N(Cc1cc2ccc(OC)cc2[nH]c1=O)CC1CCCO1 (configuration not stated)	–	–	–	90	–
CCCN1C2CCCC1CC(NC(=O)Nc1ccc(C(C)C)cc1)C2 (configuration not stated)	·	·	·	·	-4.9
C=CCOCCN1C(=O)C2C(c3ccccc3)C=CC(c3ccccc3)C2C1=O (configuration not stated)	66	–	–	–	-3.3
Clc1ccc(C(c2nnnn2C2CCCC2)N2CCN(Cc3ccncc3)CC2)cc1 (configuration not stated)	98.1	–	–	90.5	·
CC1CCCC(NC(=O)COC(=O)Cc2ccsc2)C1C (configuration not stated)	64.4	–	–	–	–
C=CCn1c(SC(C)C(=O)NCc2ccc3c(c2)OCO3)nnc1C1CCCCC1 (configuration not stated)	56	–	–	57	–
Cc1cccc(OCC(=O)N/N=C/c2cn[nH]c2-c2ccc(Cl)c(Cl)c2)c1	–	–	–	56.6	·
CCC(=O)NCCc1nc2ccccc2[nH]1	–	–	–	–	–
Cc1ccc(-c2csc(N(Cc3ccccc3)C(=O)COc3ccccc3)n2)cc1	–	–	–	–	–
CCOC(=O)NC(=O)CSc1nnc(C)s1	–	–	–	–	–
CCOC(=O)N1CCC(NC(=O)CNS(=O)(=O)c2ccc(Br)s2)CC1	–	–	–	–	–
Cc1[nH]c2ccccc2c1Cc1nnc(SCC(N)=O)o1	–	–	–	–	–
SMILES	CYP2C19 inhib	CYP2C9 activ	CYP2C19 act	CYP2C9 inh	Cav32 inh
Cc1csc(NC(C)c2nc3cc(C(F)(F)F)ccc3n2CCCO)n1 (configuration not stated)	·	·	·	·	–
O=C(Cc1cccs1)Nn1c(Cc2cccs2)nc2ccccc2c1=O	–	–	–	72	–
Nn1c(SCC(=O)Nc2ccc(F)cc2)nnc1C1CCCCC1	–	–	–	–	–
O=C1c2ccccc2C(=O)N1CCc1csc(-c2ccccc2)n1	100	–	–	–	–
CCCN(CCC)C(=O)c1cc(-c2ccc3c(c2)OCO3)nc2ccccc12	97.0	–	–	100.3	–
N#CC(C#N)=c1ccc2c(c1)N1C3=C(CCCC3)CC3CCCCC31N=2 (configuration not stated)	90	–	–	98	–
Cc1cc(=O)[nH]c(SCC(=O)Nc2nc(-c3ccccc3)cs2)n1	–	–	–	60	·
COc1ccc2oc(C(F)(F)C(F)F)cc(=O)c2c1	54	–	–	–	–
O=C(c1ccccc1Nc1ccc(SC(F)F)cc1)N1CCCCCC1	84	–	–	60	-6.8
CCCCCOc1ccc(C(=O)NC(C(=O)O)C(C)C)cc1 (configuration not stated)	–	–	–	–	–
Cc1cccc(-n2c(Cc3cc(=O)[nH]c(=O)[nH]3)nnc2SCC(=O)N2CCCCC2)c1	–	–	–	–	·
CCOC(=O)c1c(C)[nH]c(C)c1C(=O)CSc1nc(N)cc(=O)[nH]1	–	–	–	–	·
CCn1c(SCC(=O)Nc2ccc3c(c2)OCCO3)nnc1-c1c[nH]c2ccccc12	·	·	·	·	–
COc1ccccc1-c1cc(C(=O)NCc2cccs2)no1	–	2.3	–	–	–
O=C(c1cc2ccccc2oc1=O)N1CCN(c2ccccn2)CC1	77.1	–	–	–	–
CCOC(=O)C1=C(C)NC(SCC(=O)O)=NC1c1ccccc1 (configuration not stated)	–	–	–	–	–
Cc1nnc(N2CCOCC2)c2ccccc12	–	–	–	–	–
COc1ccc(S(=O)(=O)N(CC(=O)N2CCOCC2)Cc2ccccc2)cc1C	72	–	–	–	–
COCCn1c(SCC(=O)Nc2nnc(C)s2)nnc1-c1c[nH]c2ccccc12	–	–	–	51.3	–
CCCOc1cc(CN2CCCCC2)cc(C(C)=O)c1	–	–	–	–	–
CC(=O)c1oc2ccccc2c1NC(=O)CN1CCCCC1	·	·	·	·	–
COc1ccc(OC)c(C(=O)COC(=O)C2CC3CCCC(C2)C3=O)c1 (configuration not stated)	50	–	–	–	–
CCN(C(=O)COc1ncnc2ccc(Br)cc12)C1CCS(=O)(=O)C1 (configuration not stated)	–	–	–	–	–
Cc1nc(-c2ccc(Cl)cc2)sc1C1(C)CC(c2ccc(C#N)cc2)=NO1 (configuration not stated)	·	·	·	·	–
Cc1cccc(Cc2c(C)nc3c(C(=O)NCc4ccco4)cnn3c2C)c1	50.2	–	–	56.5	–
SMILES	CYP2C19 inhib	CYP2C9 activ	CYP2C19 act	CYP2C9 inh	Cav32 inh
Cc1cc(C(C)(C)C)cc(C)c1COC(=O)C1CCC(=O)N1 (configuration not stated)	63	–	–	–	–
O=c1c(Cl)c(N2CCN(S(=O)(=O)c3ccc(F)cc3)CC2)cnn1-c1cccc(Cl)c1	–	–	–	–	–
CCOC(=O)c1c(C)[nH]c(C(=O)CN2C(=O)NC(CC)(c3ccccc3)C2=O)c1C (configuration not stated)	64	–	–	67	-5.7
COC(=O)C1(C(O)C(=O)c2ccc(C)cc2C)CCCCC1 (configuration not stated)	64	–	–	–	–
CC(C)CNC(=S)NNC(=O)c1ccco1	·	·	·	·	–
CC(=O)Nc1ccc(S(=O)(=O)N2CCOCC2)cc1	·	·	·	·	–
